ABCB6 inh MLPCN = blocks the human ABCB6 transporter | 360,000 compounds, 0.19% hits | Q9NP58 | K562-ABCB6 porphyrin accumulation, flow cytometry, 1 h; active compounds read low | AID 602162 | fluorescence ratio to DMSO, % at 10 µM;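 active = fluorescence ratio to DMSO below 75%, the collection mean minus 3 SD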;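 note: signal is porphyrin accumulated inside mitochondria; 100% equals median channel fluorescence of DMSO control wells; lower ratio means ABCB6 inhibition with less porphyrin fluorescence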
hiPSC survival = hiPSC single-cell survival enhancement. ATPlite luminescence; 100% = ROCK inhibitor wells, 0% = DMSO. survival enhancement, % at 20 µM. 360,000 compounds, 0.044% hits. AID 602274; in the data active = survival enhancement above about 18%;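 note: cells exposed to compounds for 16 hours before the ATP read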
Myeloid diff 2 = compounds promoting myeloid differentiation; AID 624256; 360,000 compounds, 1% hits; ER-HoxA9 myeloid progenitors, lysozyme-GFP differentiation, flow cytometry; calls only at 10 µM;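 active = normalized GFP-positive differentiation at or above the plate's own cutoff, the solvent-only control mean plus 3 SD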;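 note: cells exposed to compound for four days before flow analysis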
Cardio protect = myocardial damage modulation in H9c2 cells. H9c2 cardiomyocytes, H2O2 injury protection, ATPLite, 2 h. protection from H2O2 cell death, % at 20 µM. 360,000 compounds, 0.63% hits. AID 588492;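 active = compounds giving at least 50% protection of heart cells from peroxide-induced death in the single-dose screen, raw or plate-pattern-corrected value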;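 note: 0% = DMSO wells with peroxide and 100% = DMSO wells without peroxide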
beta cell repl = inducers of beta-cell replication in MIN6 cells; 330,000 compounds, 0.29% hits; MIN6 cells proliferation, ATPlite luminescence, 48 h; cells starved in 0.2% serum; 100% = growth in 10% serum; proliferation, % at 10 µM;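 active = compounds whose signal lies at least 3.5 SD above the mean of all wells on their plate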;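 note: 0% = DMSO-treated cells in low-serum medium and 100% = 10% serum control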
* marks the source's active call; other numbers are inactive results. An excerpt weighted towards active compounds, which were near 2.2% of everything screened.

Screening COc1ccc(CCNC(=O)CN(c2ccc(OC)c(OC)c2)S(=O)(=O)c2ccc(C)cc2)cc1 returned ABCB6 inh MLPCN 97, hiPSC survival 0, Myeloid diff 2 active, Cardio protect 2 and beta cell repl 2.
For COc1ccc(NC(=O)C(CC(=O)O)Cc2ccccc2)cc1 (centres undefined) the results were ABCB6 inh MLPCN 90, hiPSC survival -2, Myeloid diff 2 inactive, Cardio protect 1 and beta cell repl -2.
Screening CCOC(=O)c1cc(-c2ccccc2)n(CCC(=O)N2CCN(c3ccc(OC)cc3)CC2)c1C returned ABCB6 inh MLPCN 103, hiPSC survival 4, Myeloid diff 2 inactive, Cardio protect 15 and beta cell repl -2.
Screening COCCn1c(-c2ccc(-c3ccc([N+](=O)[O-])cc3Br)o2)nc2c1c(=O)[nH]c(=O)n2CC(C)C returned ABCB6 inh MLPCN 121, hiPSC survival 0, Myeloid diff 2 active, Cardio protect 15 and beta cell repl 0.
Screening Cc1ccccc1OCC(O)Cn1c(Br)nc2c1c(=O)[nH]c(=O)n2C (centres undefined) returned ABCB6 inh MLPCN 105, hiPSC survival -1, Myeloid diff 2 inactive, Cardio protect 41 and beta cell repl -1.
CCCN1C(=O)/C(=C/c2c(N3CCNC(=O)C3CC(=O)OCC)nc3c(C)cccn3c2=O)SC1=S (centres undefined) was read as ABCB6 inh MLPCN 311, hiPSC survival 0, Myeloid diff 2 active, Cardio protect 63* and beta cell repl -4.
For CC(O)CNCCNCc1cccs1 (centres undefined) the results were ABCB6 inh MLPCN 96, hiPSC survival 0, Myeloid diff 2 inactive, Cardio protect 16 and beta cell repl -2.
Screening COc1cccc(/C=N/Nc2ncnc3c2ncn3Cc2ccccc2)c1O returned ABCB6 inh MLPCN 90, hiPSC survival 0, Myeloid diff 2 inactive, Cardio protect 60* and beta cell repl -6.
For COc1ccc(Cl)cc1C(=O)NNC(=S)NC1CCCCC1 the results were ABCB6 inh MLPCN 98, hiPSC survival 0, Myeloid diff 2 inactive, Cardio protect -1 and beta cell repl 0.
For CCOC(=O)c1sc(NC(=O)C(CC)Sc2nnc3c4ccccc4n(C(C)C)c3n2)nc1C (centres undefined) the results were ABCB6 inh MLPCN 93, hiPSC survival -2, Myeloid diff 2 inactive and Cardio protect -6.
`O=C(Nc1ccc(CN2CCCCC2)cc1)c1c(F)c(F)c(F)c(F)c1F` gave ABCB6 inh MLPCN 103, hiPSC survival -2, Myeloid diff 2 inactive, Cardio protect 6 and beta cell repl -3.
C=CCSc1nnc(N2C(=O)C(O)=C(C(=O)c3ccco3)C2c2ccccc2F)s1 (centres undefined) was read as ABCB6 inh MLPCN 111, hiPSC survival 1, Myeloid diff 2 active, Cardio protect 4 and beta cell repl 1.
`Cc1ccccc1CSc1nnc(-c2cccs2)n1Cc1ccco1` gave ABCB6 inh MLPCN 99, hiPSC survival 0, Myeloid diff 2 inactive, Cardio protect 5 and beta cell repl -3.
`N#CCCSc1ccccc1NC(=O)c1cc(=O)c2ccccc2o1` gave ABCB6 inh MLPCN 95, hiPSC survival 0, Myeloid diff 2 inactive, Cardio protect 52* and beta cell repl 1.
For Cn1c(Cl)c(/C=N/OC(=O)c2ccc(Cl)cc2)c2ccccc21 the results were ABCB6 inh MLPCN 86, hiPSC survival 22*, Myeloid diff 2 inactive, Cardio protect 11 and beta cell repl -1.
Screening CCN(CC)C(=O)C1=C(C)N(CCCOC)C(=O)C(CC(=O)NC(c2ccccc2)c2ccccc2)C1 (centres undefined) returned ABCB6 inh MLPCN 98, hiPSC survival 3, Myeloid diff 2 inactive and Cardio protect 8.
Screening COCCCN1C(=O)C(=O)/C(=C(/O)c2ccc(OC)cc2)C12C(=O)N(C)c1ccccc12 (centres undefined) returned ABCB6 inh MLPCN 104, hiPSC survival 1, Myeloid diff 2 inactive, Cardio protect 13 and beta cell repl -4.
`COc1cc(OC)c(C(=O)C=Cc2ccc(OC)c(OC)c2)c(OC)c1` gave ABCB6 inh MLPCN 97, hiPSC survival -2, Myeloid diff 2 inactive and Cardio protect 12.
For CNc1ccccc1C(C)(C)c1cc(-c2cccc(OC)c2)no1 the results were ABCB6 inh MLPCN inactive, hiPSC survival -1, Myeloid diff 2 active, Cardio protect -16 and beta cell repl -5.
CCc1ccc(OCC(=O)NNC(=O)c2cc3ccccc3o2)cc1 was read as ABCB6 inh MLPCN 101, hiPSC survival 0, Myeloid diff 2 inactive, Cardio protect -1 and beta cell repl 2.
For CC(C)(C)c1ccc(C(=O)NNC(=O)CCc2ccccc2)cc1 the results were ABCB6 inh MLPCN 99, hiPSC survival 0, Myeloid diff 2 active, Cardio protect 6 and beta cell repl -2.
`C=CC(COCc1ccccc1)N(C(=O)OC(C)(C)C)S(=O)(=O)c1ccccc1Br` (centres undefined) gave ABCB6 inh MLPCN 101, hiPSC survival -6, Myeloid diff 2 inactive, Cardio protect -13 and beta cell repl -5.
`CC(=O)Nc1cc(-c2ccc(C(=O)N3CCOCC3)cc2)cn2c(-c3ccc(C(C)=O)cc3)cnc12` gave ABCB6 inh MLPCN 97, hiPSC survival -2, Myeloid diff 2 inactive and Cardio protect 76*.
For CCOc1ccccc1C(=O)N(Cc1ccccc1)Cc1cc2cc3c(cc2[nH]c1=O)OCCO3 the results were ABCB6 inh MLPCN 98, hiPSC survival 2, Myeloid diff 2 active, Cardio protect 21 and beta cell repl -2.
Cc1c(-c2ccc(OCc3ccccc3)cc2)nc2ccccc2c1C(=O)O was read as ABCB6 inh MLPCN 518, hiPSC survival 0, Myeloid diff 2 active, Cardio protect -6 and beta cell repl -3.
`CCOC(=O)C1CCN(C(c2cc3ccc(C)c(C)c3[nH]c2=O)c2nnnn2C2CCCCC2)CC1` (centres undefined) gave ABCB6 inh MLPCN 97, hiPSC survival 2, Myeloid diff 2 inactive, Cardio protect 0 and beta cell repl -2.
`CCCCNC(=O)CCCn1c(=O)[nH]c2ccc(Br)cc2c1=O` gave ABCB6 inh MLPCN 97, hiPSC survival -1, Myeloid diff 2 active, Cardio protect -1 and beta cell repl -1.
Screening C[C@]12CCC(=O)CC1CCC1C2CC[C@@]2(C)C1CC[C@@]21CCO1 (some centres undefined) returned ABCB6 inh MLPCN 96, hiPSC survival 0, Myeloid diff 2 active, Cardio protect -7 and beta cell repl -3.
O=C1[C@H]2[C@@H](c3ccc(C(F)(F)F)cc3)N[C@]3(CCCN(Cc4ccc(F)cc4)C3=O)[C@H]2C(=O)N1Cc1ccccc1 was read as ABCB6 inh MLPCN 106, hiPSC survival -1, Myeloid diff 2 inactive and Cardio protect 67*.
CC(=O)Nc1ccc(NC(=O)c2cccc(C(=O)OC(C)C)n2)cc1 was read as ABCB6 inh MLPCN 107, hiPSC survival -1, Myeloid diff 2 inactive, Cardio protect 16 and beta cell repl -1.
Screening COC(=O)c1ccc(CSc2nc3sc(C)c(C)c3c(=O)[nH]2)cc1 returned ABCB6 inh MLPCN 96, hiPSC survival 0, Myeloid diff 2 inactive, Cardio protect -8 and beta cell repl -5.
C=CCc1cccc(/C=N/NC(=O)c2ccccc2Br)c1O was read as ABCB6 inh MLPCN 106, hiPSC survival 0, Myeloid diff 2 inactive, Cardio protect 51* and beta cell repl -6.
